Test results taken from PubChem BioAssay (EPA / NIEHS).
Several values for one entry are separate records, joined by “and”; a condition that tells them apart may be missing. Identical values can stand only once. Inconclusive results are not listed. The source holds several records for some structures; these can differ, active in one and inactive in another. Activity calls are given as the source filed them. The calls were made as follows, unless noted: active = hit-call score of the fitted dose curve at least 0.9, where 1 is the maximum; inactive = score below 0.9.

Experiments:
[1] = target: Glucocorticoid receptor (Homo sapiens) (UniProt P04150); test: ATG_GR_TRANS: Attagene TRANS-FACTORIAL HepG2 Assay for human Glucocorticoid Receptor (GR) (AID 2282978; active = hit-call score of the fitted dose curve at least 0.9, where 1 is the maximum;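 also: activators score as hits since higher reporter transcript over DMSO is fitted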); conditions: HepG2 Attagene TRANS GR reporter, mRNA transcription
Glucocorticoid receptor (Homo sapiens), sequence (P04150 whole entry, looked up, the tested form may be a part): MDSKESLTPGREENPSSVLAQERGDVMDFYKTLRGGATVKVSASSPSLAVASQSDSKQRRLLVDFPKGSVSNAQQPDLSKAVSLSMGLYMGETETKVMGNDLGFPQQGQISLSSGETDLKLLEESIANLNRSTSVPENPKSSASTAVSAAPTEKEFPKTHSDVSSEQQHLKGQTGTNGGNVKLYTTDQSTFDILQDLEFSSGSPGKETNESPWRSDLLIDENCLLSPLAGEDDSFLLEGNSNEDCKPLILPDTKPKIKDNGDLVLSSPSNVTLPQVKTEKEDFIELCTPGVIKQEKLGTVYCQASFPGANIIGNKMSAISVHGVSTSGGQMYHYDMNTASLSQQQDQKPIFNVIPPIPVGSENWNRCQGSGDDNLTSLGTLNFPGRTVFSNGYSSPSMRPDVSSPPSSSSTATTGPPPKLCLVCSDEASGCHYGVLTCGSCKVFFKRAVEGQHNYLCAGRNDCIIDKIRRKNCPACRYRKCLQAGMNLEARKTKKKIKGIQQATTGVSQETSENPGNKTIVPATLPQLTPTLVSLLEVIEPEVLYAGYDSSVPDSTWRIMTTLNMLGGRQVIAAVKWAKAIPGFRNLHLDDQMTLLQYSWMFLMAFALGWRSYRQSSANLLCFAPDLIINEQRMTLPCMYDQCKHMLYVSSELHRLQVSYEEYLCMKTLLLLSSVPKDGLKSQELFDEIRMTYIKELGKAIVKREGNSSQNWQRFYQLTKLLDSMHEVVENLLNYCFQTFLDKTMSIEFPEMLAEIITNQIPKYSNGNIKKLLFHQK
Outline: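 Transiently transfected HepG2 cells express chimeric NR-GAL4 proteins acting on GAL4-UAS reporter units. Compounds are applied for 24 h. mRNA induction over DMSO is measured by capillary electrophoresis.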

[2] = target: Oxysterols receptor LXR-alpha (Homo sapiens) (UniProt Q13133); test: ATG_LXRa_TRANS: Attagene TRANS-FACTORIAL HepG2 Assay for human Liver X Receptor alpha (LXRa) (AID 2282980; active = hit-call score of the fitted dose curve at least 0.9, where 1 is the maximum); conditions: HepG2 Attagene TRANS reporter, LXRa transactivation
Oxysterols receptor LXR-alpha (Homo sapiens), sequence (Q13133 whole entry, looked up, the tested form may be a part): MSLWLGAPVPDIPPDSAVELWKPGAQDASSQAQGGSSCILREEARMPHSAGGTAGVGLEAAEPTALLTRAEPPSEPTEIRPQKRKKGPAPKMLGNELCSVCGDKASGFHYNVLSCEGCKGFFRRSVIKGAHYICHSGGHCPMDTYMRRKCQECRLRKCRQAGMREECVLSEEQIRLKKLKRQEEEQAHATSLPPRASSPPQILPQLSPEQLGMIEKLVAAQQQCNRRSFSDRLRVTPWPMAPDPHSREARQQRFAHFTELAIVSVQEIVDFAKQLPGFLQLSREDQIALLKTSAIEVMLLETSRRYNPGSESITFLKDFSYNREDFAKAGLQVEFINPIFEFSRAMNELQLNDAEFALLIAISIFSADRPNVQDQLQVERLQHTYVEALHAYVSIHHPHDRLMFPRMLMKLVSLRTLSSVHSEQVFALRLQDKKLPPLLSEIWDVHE
Outline: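 In this multiplexed TRANS system, compounds act on HepG2 cells carrying GAL4-UAS reporter units and a receptor-GAL4 fusion for 24 h. Induced reporter RNA is amplified, fluorescently labelled and sized by capillary electrophoresis, with DMSO as baseline.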

[3] = target: Oxysterols receptor LXR-beta (Homo sapiens) (UniProt P55055); test: ATG_LXRb_TRANS: Attagene TRANS-FACTORIAL HepG2 Assay for human Liver X Receptor beta (LXRb) (AID 2282981; active = hit-call score of the fitted dose curve at least 0.9, where 1 is the maximum); conditions: HepG2 Attagene TRANS GAL4-LXRb reporter, mRNA
Oxysterols receptor LXR-beta (Homo sapiens), sequence (P55055 whole entry, looked up, the tested form may be a part): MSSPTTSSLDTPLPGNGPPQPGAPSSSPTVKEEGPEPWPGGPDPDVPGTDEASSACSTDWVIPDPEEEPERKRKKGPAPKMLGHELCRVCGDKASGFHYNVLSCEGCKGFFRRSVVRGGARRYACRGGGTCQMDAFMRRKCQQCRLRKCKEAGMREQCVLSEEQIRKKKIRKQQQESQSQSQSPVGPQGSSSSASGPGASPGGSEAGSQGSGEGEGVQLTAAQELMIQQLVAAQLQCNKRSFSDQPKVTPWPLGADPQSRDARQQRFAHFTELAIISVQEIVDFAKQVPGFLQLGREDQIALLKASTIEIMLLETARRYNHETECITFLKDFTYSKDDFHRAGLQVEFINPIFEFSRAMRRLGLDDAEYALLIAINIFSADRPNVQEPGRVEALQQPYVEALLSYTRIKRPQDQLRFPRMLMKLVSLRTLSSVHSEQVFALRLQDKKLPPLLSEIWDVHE
Outline: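 After 24 h chemical treatment of transfected HepG2 cells carrying exogenous NR-Gal4 chimeras, reporter mRNA was quantified by fluorescent RT-PCR and capillary electrophoresis; activity taken as increase over DMSO controls.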

[4] = target: Hepatocyte nuclear factor 4-alpha (Homo sapiens) (UniProt P41235); test: ATG_HNF4a_TRANS: Attagene TRANS-FACTORIAL HepG2 Assay for human Hepatocyte Nuclear Factor 4 alpha (HNF4a) (AID 2282982; active = hit-call score of the fitted dose curve at least 0.9, where 1 is the maximum); conditions: HepG2 HNF4a transactivation reporter, mRNA readout
Hepatocyte nuclear factor 4-alpha (Homo sapiens), sequence (P41235 whole entry, looked up, the tested form may be a part): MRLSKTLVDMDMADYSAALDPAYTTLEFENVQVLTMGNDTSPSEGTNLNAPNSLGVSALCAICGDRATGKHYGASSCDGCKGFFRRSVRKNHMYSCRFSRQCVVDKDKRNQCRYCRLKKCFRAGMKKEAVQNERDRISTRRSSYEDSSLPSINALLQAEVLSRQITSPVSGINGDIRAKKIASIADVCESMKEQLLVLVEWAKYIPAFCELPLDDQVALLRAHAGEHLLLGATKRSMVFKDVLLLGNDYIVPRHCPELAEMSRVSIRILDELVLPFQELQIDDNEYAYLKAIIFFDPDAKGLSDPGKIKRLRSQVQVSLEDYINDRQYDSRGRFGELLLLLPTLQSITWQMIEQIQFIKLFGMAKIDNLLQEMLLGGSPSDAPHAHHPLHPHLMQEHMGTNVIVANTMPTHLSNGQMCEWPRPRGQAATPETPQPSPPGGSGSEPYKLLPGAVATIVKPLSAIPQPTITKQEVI
Outline: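 Activity of an exogenous HNF4a–Gal4 fusion scored as induced GAL4-UAS reporter transcripts after 24 h chemical exposure of transfected human HepG2 cells. Read-out via RT-PCR with 6-FAM labelling and capillary electrophoresis; rise over DMSO baseline.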

[5] = ATG_M_06_TRANS: Attagene TRANS-FACTORIAL HepG2 Assay for M06 Transcription Factor (Internal Marker) (AID 2282983; active = hit-call score of the fitted dose curve at least 0.9, where 1 is the maximum;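 also: reporter transcript level by RT-PCR then capillary electrophoresis fluorescence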); conditions: HepG2 Attagene TRANS M06 internal marker reporter
Outline: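 Multi-reporter-transfected HepG2, 24 h treatment; reporter transcripts quantified via RT-PCR, primer-extension labelling and CE. DMSO-normalized gain-of-signal fit.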

[6] = ATG_M_32_TRANS: Attagene TRANS-FACTORIAL HepG2 Assay for M32 Transcription Factor (Internal Marker) (AID 2282984; active = hit-call score of the fitted dose curve at least 0.9, where 1 is the maximum;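 also: transcript level of a background control reporter unit measured by RT-PCR and capillary electrophoresis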); conditions: HepG2 Attagene TRANS M32 internal marker reporter
Outline: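 Internal background reporter in transfected HepG2: after 24 h chemical exposure, RNA reverse-transcribed, reporter cDNA amplified, fluorescently labelled and HpaI-cut, then sized by capillary electrophoresis. Gain of signal fitted against DMSO control.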

[7] = target: Nuclear receptor subfamily 4 group A member 2 (Homo sapiens) (UniProt P43354); test: ATG_NURR1_TRANS: Attagene TRANS-FACTORIAL HepG2 Assay for human Nuclear Receptor Related Protein 1 (NURR1) (AID 2282985; active = hit-call score of the fitted dose curve at least 0.9, where 1 is the maximum); conditions: HepG2 Attagene TRANS reporter, mRNA readout
Nuclear receptor subfamily 4 group A member 2 (Homo sapiens), sequence (P43354 whole entry, looked up, the tested form may be a part): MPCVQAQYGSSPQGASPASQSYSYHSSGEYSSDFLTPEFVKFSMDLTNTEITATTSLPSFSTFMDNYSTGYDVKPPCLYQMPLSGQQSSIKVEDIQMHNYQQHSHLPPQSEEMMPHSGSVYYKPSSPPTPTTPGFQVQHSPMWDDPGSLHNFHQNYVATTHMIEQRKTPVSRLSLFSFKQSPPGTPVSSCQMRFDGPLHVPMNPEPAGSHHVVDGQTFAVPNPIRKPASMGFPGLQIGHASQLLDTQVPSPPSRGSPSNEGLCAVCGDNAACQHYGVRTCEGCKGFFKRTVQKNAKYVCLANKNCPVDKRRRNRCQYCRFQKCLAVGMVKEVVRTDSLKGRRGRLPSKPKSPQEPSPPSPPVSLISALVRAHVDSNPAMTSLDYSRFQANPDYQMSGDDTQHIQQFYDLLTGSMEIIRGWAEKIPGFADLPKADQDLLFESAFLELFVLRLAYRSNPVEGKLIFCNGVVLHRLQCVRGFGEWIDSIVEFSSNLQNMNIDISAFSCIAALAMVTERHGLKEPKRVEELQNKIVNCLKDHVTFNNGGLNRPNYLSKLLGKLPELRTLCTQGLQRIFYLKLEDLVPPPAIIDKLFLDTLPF
Outline: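 Reporter transcript induction, measured by RT-PCR with fluorescent labelling, HpaI digestion and capillary electrophoresis, after 24 hr dosing of human HepG2 cells transiently expressing an exogenous NR-Gal4 fusion with GAL4-UAS-driven reporters; DMSO as baseline.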

[8] = target: Transcriptional activator Myb (Homo sapiens) (UniProt P10242); test: ATG_Myb_CIS: Attagene CIS-FACTORIAL HepG2 Assay for human Myeloblastosis (Myb) Proto-Oncogene Transcription Factor (AID 2282986); conditions: HepG2 Attagene CIS-FACTORIAL Myb reporter transcription; actives raise or lower the signal
Transcriptional activator Myb (Homo sapiens), sequence (P10242 whole entry, looked up): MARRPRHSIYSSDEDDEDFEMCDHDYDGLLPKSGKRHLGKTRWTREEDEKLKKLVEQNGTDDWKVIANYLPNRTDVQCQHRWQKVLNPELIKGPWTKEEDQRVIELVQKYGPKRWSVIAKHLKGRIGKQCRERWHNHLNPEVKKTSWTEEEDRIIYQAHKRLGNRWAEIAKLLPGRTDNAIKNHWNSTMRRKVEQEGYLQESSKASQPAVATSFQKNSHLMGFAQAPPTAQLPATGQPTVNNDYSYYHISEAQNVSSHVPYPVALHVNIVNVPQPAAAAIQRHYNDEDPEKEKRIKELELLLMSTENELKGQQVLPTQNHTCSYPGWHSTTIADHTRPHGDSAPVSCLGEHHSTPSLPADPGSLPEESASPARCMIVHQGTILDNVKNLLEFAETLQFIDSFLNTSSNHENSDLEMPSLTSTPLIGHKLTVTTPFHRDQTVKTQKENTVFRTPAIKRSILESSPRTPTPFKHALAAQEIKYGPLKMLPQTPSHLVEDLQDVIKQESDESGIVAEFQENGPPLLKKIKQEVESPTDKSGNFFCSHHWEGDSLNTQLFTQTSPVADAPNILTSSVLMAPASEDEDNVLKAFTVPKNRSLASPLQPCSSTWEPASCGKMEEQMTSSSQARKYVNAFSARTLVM
Outline: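 Using HepG2 liver cells bearing transiently transfected cis-promoter reporter constructs, the assay measures induction or loss of reporter mRNA after 24 hours of dosing. Detection used fluorescently labeled RT-PCR products separated by capillary electrophoresis.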

[9] = target: Nuclear respiratory factor 1 (Homo sapiens) (UniProt Q16656); test: ATG_NRF1_CIS: Attagene CIS-FACTORIAL HepG2 Assay for human Nuclear Respiratory Factor 1 (NRF1) Orphan Gene (AID 2282987); conditions: HepG2 NRF1 cis-element reporter, Attagene multiplex; actives raise or lower the signal
Nuclear respiratory factor 1 (Homo sapiens), sequence (Q16656 whole entry, looked up): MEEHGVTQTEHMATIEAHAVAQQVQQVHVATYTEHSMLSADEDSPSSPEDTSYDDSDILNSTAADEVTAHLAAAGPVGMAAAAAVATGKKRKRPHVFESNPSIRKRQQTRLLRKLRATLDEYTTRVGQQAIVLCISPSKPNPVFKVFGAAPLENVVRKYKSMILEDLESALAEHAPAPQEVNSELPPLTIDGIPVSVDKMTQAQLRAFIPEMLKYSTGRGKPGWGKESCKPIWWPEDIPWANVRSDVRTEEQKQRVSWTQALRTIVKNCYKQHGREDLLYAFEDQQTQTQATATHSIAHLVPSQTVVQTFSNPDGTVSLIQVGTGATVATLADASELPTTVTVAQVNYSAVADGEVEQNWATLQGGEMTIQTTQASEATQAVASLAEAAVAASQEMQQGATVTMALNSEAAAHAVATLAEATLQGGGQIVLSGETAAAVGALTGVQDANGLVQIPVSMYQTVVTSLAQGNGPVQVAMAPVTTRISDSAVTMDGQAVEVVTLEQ
Outline: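 Reporter mRNA induction or loss in HepG2 cells after 24 h dosing; cis-regulated reporter constructs report endogenous transcription-factor activity. Quantified by RT-PCR/capillary electrophoresis fluorescence, DMSO-referenced.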

[10] = target: Myc proto-oncogene protein (Homo sapiens) (UniProt P01106); test: ATG_Myc_CIS: Attagene CIS-FACTORIAL HepG2 Assay for human Myelocytomatosis (Myc) Proto-Oncogene Transcription Factor (AID 2282990); conditions: HepG2, Attagene cis-reporter transcription factor activity; actives raise or lower the signal
Myc proto-oncogene protein (Homo sapiens), sequence (P01106 whole entry, looked up, the tested form may be a part): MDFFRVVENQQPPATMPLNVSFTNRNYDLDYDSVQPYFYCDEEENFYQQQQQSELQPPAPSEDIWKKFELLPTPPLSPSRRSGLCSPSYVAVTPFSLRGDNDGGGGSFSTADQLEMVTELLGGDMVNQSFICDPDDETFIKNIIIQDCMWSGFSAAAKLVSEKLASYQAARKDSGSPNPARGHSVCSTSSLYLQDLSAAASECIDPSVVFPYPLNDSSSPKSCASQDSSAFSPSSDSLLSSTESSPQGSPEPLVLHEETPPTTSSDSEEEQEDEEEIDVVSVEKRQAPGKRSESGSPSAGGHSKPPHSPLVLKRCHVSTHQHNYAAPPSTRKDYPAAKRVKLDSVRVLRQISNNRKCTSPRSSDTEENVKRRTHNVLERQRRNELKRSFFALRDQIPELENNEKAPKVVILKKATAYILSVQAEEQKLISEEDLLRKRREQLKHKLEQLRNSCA
Outline: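 After 24 h chemical treatment of HepG2 cells carrying multiplexed cis-regulated reporter constructs, reporter transcripts quantified by RT-PCR and capillary electrophoresis of fluorescent fragments. Gain or loss fitted against DMSO baseline.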

[11] = ATG_NF_kB_CIS: Attagene CIS-FACTORIAL HepG2 Assay for human Nuclear Factor Kappa B (NF-kB) (AID 2282991); conditions: HepG2 Attagene cis-factorial NF-kB reporter mRNA; actives raise or lower the signal
Outline: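 DMSO served as negative control and baseline for bidirectional curve fitting. Transiently transfected HepG2 cells were dosed for 24 h, then reporter transcripts were measured by RT-PCR with capillary electrophoresis detection.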

[12] = ATG_NRF2_ARE_CIS: Attagene CIS-FACTORIAL HepG2 Assay for human Nuclear Factor Erythroid 2 Related Factor 2 (NFR2) response to Antioxidant Response Elements (ARE) (AID 2282992); conditions: HepG2 Attagene ARE/NRF2 reporter, transcription factor activity; actives raise or lower the signal;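 as to AC50: reporter mRNA level measured by RT-PCR and capillary electrophoresis fluorescence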
Outline: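 Endogenous transcription factor activity in human liver HepG2 cells is tracked via a cis-element-driven reporter within a multiplexed set. mRNA induction is read by RT-PCR and capillary electrophoresis after 24 h, with DMSO as baseline.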

[13] = ATG_Oct_MLP_CIS: Attagene CIS-FACTORIAL HepG2 Assay for human Octamer-Binding Transcription Factor (Oct) (AID 2282993); conditions: HepG2 Attagene cis-factorial Oct reporter, mRNA; actives raise or lower the signal
Outline: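 Transient MRTU transfection of HepG2 → 24 h compound treatment → RNA isolation, reverse transcription, PCR → 6-FAM primer extension, HpaI digest → capillary electrophoresis. Activity fitted both directions against DMSO.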

[14] = target: Cellular tumor antigen p53 (Homo sapiens) (UniProt P04637); test: ATG_p53_CIS: Attagene CIS-FACTORIAL HepG2 Assay for human p53 Transcription Factor (AID 2282994); conditions: HepG2 p53 cis-element reporter, Attagene mRNA; actives raise or lower the signal
Cellular tumor antigen p53 (Homo sapiens), sequence (P04637 whole entry, looked up, the tested form may be a part): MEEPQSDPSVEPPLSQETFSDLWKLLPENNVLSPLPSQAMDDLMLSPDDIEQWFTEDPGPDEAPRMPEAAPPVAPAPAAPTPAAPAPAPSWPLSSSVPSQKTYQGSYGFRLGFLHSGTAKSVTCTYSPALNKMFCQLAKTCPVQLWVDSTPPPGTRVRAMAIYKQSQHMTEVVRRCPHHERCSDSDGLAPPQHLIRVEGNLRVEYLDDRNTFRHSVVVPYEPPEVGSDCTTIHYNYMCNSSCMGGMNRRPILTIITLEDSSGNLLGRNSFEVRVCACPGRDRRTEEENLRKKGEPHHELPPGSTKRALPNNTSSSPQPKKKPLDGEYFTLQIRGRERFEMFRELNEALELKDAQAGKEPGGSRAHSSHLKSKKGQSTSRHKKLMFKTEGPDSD
Outline: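 Steps: transfect HepG2 with multiplexed cis reporter constructs; dose chemicals 24 h; extract RNA, reverse-transcribe, PCR-amplify reporter sequences; FAM-label, HpaI-digest, resolve fragments by CE. Activity fitted both directions relative to DMSO.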

[15] = BSK_3C_TissueFactor: BioMAP Diversity Plus: 3C Assay for Tissue Factor Biomarker Activity (AID 2282997); conditions: BioMAP 3C HUVEC, tissue factor biomarker readout; actives raise or lower the signal
Outline: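 In this endothelial system, HUVEC are treated for 24 h and Tissue Factor is assessed by ELISA, normalised to DMSO.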

[16] = BSK_3C_uPAR: BioMAP Diversity Plus: 3C Assay for Urokinase-type plasminogen activator receptor (uPAR) Biomarker Activity (AID 2282998); conditions: BioMAP 3C HUVEC, uPAR biomarker ELISA; actives raise or lower the signal
Outline: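 ELISA readout of uPAR on human vascular endothelium (umbilical vein primary cells), taken 24 h after chemical dosing. Increases and decreases are both fitted relative to DMSO vehicle.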

[17] = BSK_3C_VCAM1: BioMAP Diversity Plus: 3C Assay for Vascular cell adhesion molecule 1 (VCAM1) Biomarker Activity (AID 2282999); conditions: BioMAP 3C HUVEC, VCAM1 ELISA, cytokine-stimulated; actives raise or lower the signal
Outline: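 Activity fitted in both directions relative to DMSO, with ELISA measurement of the surface marker on primary HUVEC (3C) at 24 h post-treatment; parallel SRB staining (0.1% SRB, TCA-fixed, 560 nm) flagged overt cytotoxicity.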

[18] = BSK_4H_Eotaxin3: BioMAP Diversity Plus: 4H Assay for Eotaxin 3 Biomarker Activity (AID 2283000); conditions: primary human endothelial cells (HUVEC); actives raise or lower the signal
Outline: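 ELISA quantitation of CCL26 (Eotaxin-3) protein from chemically dosed human vascular endothelial cells at 24 h; increases and decreases both scored relative to DMSO-treated baseline.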

[19] = target: Bile acid receptor (Homo sapiens) (UniProt Q96RI1); test: ATG_FXR_TRANS: Attagene TRANS-FACTORIAL HepG2 Assay for Farnesoid X Receptor (FXR) (AID 2282979; active = hit-call score of the fitted dose curve at least 0.9, where 1 is the maximum); conditions: HepG2 Attagene TRANS FXR-GAL4 reporter transcription
Outline: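 After 24 h chemical treatment of transfected HepG2 cells, GAL4-UAS reporter transcripts driven by an exogenous FXR-GAL4 fusion were measured by RT-PCR and capillary electrophoresis. Increases over DMSO were fitted.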

[20] = ATG_NFI_CIS: Attagene CIS-FACTORIAL HepG2 Assay for human Nuclear Factor I (NFI) (AID 2282989); conditions: HepG2 cis-regulatory reporter, NFI response element transcription; actives raise or lower the signal
Outline: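 Transient MRTU transfection of HepG2 → 24 h chemical dosing → total RNA, oligo(dT) RT → PCR, 6-FAM primer extension, HpaI cut → capillary electrophoresis. Endpoint fitted bidirectionally relative to DMSO.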

Measured: AC50

CON(C)C(=O)Nc1ccc(Cl)c(Cl)c1
inactive: [1] | [2] | [3] | [4] | [5] | [6] | [7] | [8] | [9] | [10] | [11] | [13] | [14] | [15] | [16] | [17] | [18]
active: [12] 27.8 µM [middle of 4 runs]

CCOC(=O)CC(SP(=S)(OC)OC)C(=O)OCC (stereo unspecified)
active: [12] 25.1 µM and 19.6 µM | [13] 133 µM and 24 µM | [16] 5.14 µM
inactive: [1] | [2] | [3] | [4] | [5] | [6] | [7] | [8] | [9] | [10] | [11] | [14] | [15] | [17] | [18]

CCCCOC(=O)c1ccccc1C(=O)OCCCC
inactive: [1] | [2] | [3] | [4] | [5] | [6] | [7] | [8] | [9] | [10] | [11] | [13] | [14] | [15] | [16] | [17] | [18]
active: [12] 62.4 µM [middle of 5 runs]

CNC(=S)S
active: [12] 26.7 µM and 17.6 µM | [13] 50 µM | [17] 12.2 µM | [18] 27.6 µM
inactive: [1] | [2] | [3] | [4] | [5] | [6] | [7] | [8] | [9] | [20] | [10] | [11] | [13] | [14] | [15] | [16]

CCNc1nc(Cl)nc(NC(C)C)n1
inactive: [1] | [2] | [3] | [4] | [5] | [6] | [8] | [9] | [10] | [11] | [12] | [13] | [14] | [15] | [16] | [17] | [18]
